Compound activity (PubChem)
HSF1 activator – HSF-1 activators, primary screen, NIH3T3-HGL cells, MG132 stress, luminescence, single point. NIH3T3-HGL HSF-1 luciferase reporter, 8 h; 100% = twice DMSO control signal. activation, % at 9 µM. actives 1.7% (n = 300,000). AID 504408, 2011;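 active = mean replicate activation of at least 50% with a set share of replicates each reaching 50%; inconclusive = only one of those two conditions met; inactive = mean below 50% and too few replicates reaching it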
Vif imaging – HIV Vif self-association inhibitors, primary screen, imaging, HEK293T, single point. HEK293T cells, Vif self-association by quenched fluorescence, 24 h. inhibition, % at 7.49 µM. actives 0.35% (n = 340,000); in the data active = inhibition above about 50%, passing the limit was not always enough; inconclusive = no clear call, values can overlap the other calls; inactive = below about 31%
HSF1 inh – HSF1 inhibitors in luciferase reporter cells, primary screen, cell-based, NIH3T3, luminescence; NIH3T3-HGL HSE-luciferase, MG132-induced, luminescence 8 h; active compounds read low; AID 2098, 2009; activity change, negative = inhibition, % at 7.5 µM (by protocol); actives 0.77% (n = 300,000);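 active = more than half of replicate wells show activity change below -50%, luminescence cut by over half; inconclusive = some wells, but at most half, below -50%; inactive = no replicate well below -50%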;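 also: luciferase reports HSF-1 transcriptional activity via heat shock element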
esBAF inh – Bmi1 luciferase reporter increase in mESCs, primary screen, esBAF inhibitor project, mouse ES cells, Bmi1 luciferase knock-in, single point. 24 h; 100% = twice the neutral-well signal. reporter increase, % at 12.5 µM. actives 2% (n = 350,000). AID 602393, 2012; in the data active = activation above about 40%; inconclusive = no clear call, values can overlap the other calls;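 also: a rise in the Bmi1 reporter signal indicates esBAF inhibition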
Large screens that a line does not name were inactive. Hits are enriched below; roughly 3.4% of the tested compounds scored in any of these assays.

CCN(c1ccccc1)S(=O)(=O)c1cnc[nH]1	HSF1 inh -69.9 (no result: Vif imaging)
COc1cc(SC)ccc1C(=O)Nc1ccccc1C#N	esBAF inh 43
C[C@H]1CN([C@@H](C)CO)C(=O)c2cc(/C=C/c3ccccc3)cnc2O[C@H]1CN(C)Cc1cccnc1	none (no result: HSF1 activator, Vif imaging, HSF1 inh)
O=C(CSc1ncccn1)c1ccccc1Br	esBAF inh 41 (no result: Vif imaging)
C#CCN(CC=C)C(=O)CCc1nnc(COc2ccccc2)o1	esBAF inh 59
O=C(C[C@H]1C=C[C@@H](NC(=O)Nc2ccc(C(F)(F)F)cc2)[C@@H](CO)O1)NCc1cccc(F)c1	none (no result: HSF1 activator, Vif imaging, HSF1 inh)
CCCNC(=O)C[C@H]1CC[C@@H]2[C@H](COC[C@@H](O)CN2C(=O)Nc2cccc(Cl)c2)O1	none (no result: HSF1 activator, Vif imaging, HSF1 inh)
CC1(C)CC(=O)C2=C(C1)c1c(ccc3ccccc13)NC2c1ccco1 (stereo unspecified)	HSF1 activator 92
O=C1CCN(Cc2ccccc2)CCN1CCSc1ccccc1	esBAF inh 61.2
O=C(CCl)N1CCCC1c1ccc2c(c1)OCCO2 (stereo unspecified)	HSF1 inh -63, esBAF inh inconclusive
CC(=O)NCCNC(=O)c1ccc(CSc2ccc(Cl)cc2)cc1	HSF1 activator 68, esBAF inh 54
Brc1cccc(OCCCCn2cncn2)c1	none
CC(C)NC(=O)Nc1ccc2c(c1)CC(=O)N([C@H](C)CO)C[C@H](C)[C@@H](CN(C)S(=O)(=O)c1ccc(F)cc1)O2	none (no result: HSF1 activator, Vif imaging, HSF1 inh)
COc1ccccc1NC(=O)N1C[C@H](O)COC[C@@H]2O[C@H](CC(=O)NCCc3ccncc3)CC[C@H]21	none (no result: HSF1 activator, Vif imaging, HSF1 inh)
O=C(O)C1=C[C@@H](C2CC2)C[C@@H](OCCCCO)O1	none
O=C(Nc1ccc(N2CCN(C(=O)c3ccco3)CC2)cc1)c1ccccc1F	none (no result: Vif imaging, esBAF inh)
CN(C)c1ccc(/C=C2\SC(=O)N(CCc3nnc(N)s3)C2=O)cc1	Vif imaging 96 (no result: esBAF inh)
Cc1ccc(Cl)cc1N1CCN(C(c2ccc(C#N)cc2)c2nnnn2C2CCCC2)CC1 (stereo unspecified)	none (no result: HSF1 activator, HSF1 inh)
Cc1cc(C)c2[nH]c(=O)c(CN(CC3CCCO3)C(=S)NCc3ccco3)cc2c1 (stereo unspecified)	HSF1 activator 62 (no result: Vif imaging, esBAF inh)
O=C(NCCc1cccs1)C1CC(c2cccc(F)c2)=NO1 (stereo unspecified)	none (no result: Vif imaging)
COc1ccccc1/C=C/c1ccc2cccc(O)c2n1	esBAF inh 67
COc1ccc2c(c1)-c1c(sn(-c3ccccc3)c1=S)C(C)(C)N2	HSF1 activator 55 (no result: esBAF inh)
Cc1[nH]n(CCC#N)c(=O)c1CC(=O)N1CCN(c2ccccc2)CC1	HSF1 inh -54
C[C@@H]1CN([C@H](C)CO)C(=O)Cc2cc(NC(=O)C3CC3)ccc2O[C@@H]1CN(C)S(=O)(=O)c1cccs1	none (no result: HSF1 activator, Vif imaging, HSF1 inh)
CC(C)(C)CC(=O)NCCc1csc(-c2ccccc2)n1	HSF1 activator 63.4 (no result: esBAF inh)
Cc1ccccc1N=CC1=C(O)c2ccccc2C1=O	none (no result: esBAF inh)
CN(Cc1cccc(F)c1)C(=O)CNS(=O)(=O)c1ccc2ccccc2c1	HSF1 activator 63
CC(C)(C)C(=O)Nc1ccc(C(=O)COC(=O)C2CC2)cc1	esBAF inh 60 (no result: HSF1 activator, HSF1 inh)
CN(C)/C=C/C(=O)/C=C/c1ccc(Cl)cc1	none (no result: esBAF inh)
CCCNC(=O)[C@@H]1[C@@H](CO)[C@@H]2Cn3c(cccc3=O)[C@H]1N2S(=O)(=O)c1ccccc1C	none (no result: HSF1 activator, Vif imaging, HSF1 inh)
Cc1ccc(C(=O)CSc2ccccn2)cc1	HSF1 activator 53, esBAF inh 49
CN(C)c1ccc(C=NNC(=S)Nc2ccc(F)cc2)cc1	esBAF inh 59 (no result: HSF1 activator, HSF1 inh)
C[C@@H]1CN([C@H](C)CO)C(=O)c2cccc(NC(=O)c3cnccn3)c2O[C@H]1CN(C)S(C)(=O)=O	none (no result: HSF1 activator, Vif imaging, HSF1 inh)
CC(=O)Nc1ccccc1NC(=O)C/C(C)=N/NC(=O)c1ccccn1	none (no result: esBAF inh)
CC(=O)Nc1cccc(NC(=O)c2cc(-c3ccccn3)nc3ccc(Cl)cc23)c1	Vif imaging 70
Cc1ccccc1-c1ccc2c(c1)O[C@@H](CN(C)C(=O)C1CC1)[C@H](C)CN([C@@H](C)CO)S2(=O)=O	none (no result: HSF1 activator, Vif imaging, HSF1 inh)
O=C(/C=C/Nc1ccc(F)cc1)c1cccs1	HSF1 activator 65
O=c1[nH]c(Cc2ccccc2Cl)nc2ccccc12	none (no result: esBAF inh)
COC(=O)C1CCN(C(=O)c2sc3nc(-c4ccc(F)cc4)cn3c2C)CC1	none (no result: HSF1 activator, HSF1 inh)
CN(C)/C=N/c1sc2c(c1C#N)CCC2	none
Cc1ccc(S(=O)(=O)Nc2c(C)nc3nc(C)[nH]n3c2=O)c(C)c1	Vif imaging 64
CCC(C)NC(=O)c1ccc2nc(Cc3ccc(OC)cc3)oc2c1 (stereo unspecified)	none
O=C(C[C@H]1C[C@H]2c3cc(NC(=O)Nc4ccccc4F)ccc3O[C@H]2[C@@H](CO)O1)NCc1cc(F)ccc1F	none (no result: HSF1 activator, Vif imaging, HSF1 inh)
CC1C/C(=C/c2cccs2)C(=O)/C(=C/c2cccs2)C1 (stereo unspecified)	none (no result: HSF1 activator, HSF1 inh, esBAF inh)
COc1ccc(Cl)cc1C(=O)OCC(=O)NC1CCCC(C)C1C (stereo unspecified)	none (no result: HSF1 activator, HSF1 inh, esBAF inh)
C[C@H](CO)N1C[C@H](C)[C@H](CN(C)S(=O)(=O)c2ccc(Cl)cc2)Oc2ccc(NC(=O)Nc3ccc(F)cc3)cc2CC1=O	none (no result: HSF1 activator, Vif imaging, HSF1 inh)
CN1c2ccc(-c3ccccc3F)cc2[C@@H]2[C@@H](CCN2S(=O)(=O)c2ccccc2)[C@H]1CO	none (no result: HSF1 activator, Vif imaging, HSF1 inh)
CN1CCN(C(=O)C[C@H]2CC[C@H]3[C@@H](COC[C@@H](O)CN3C(=O)Nc3ccc4c(c3)OCO4)O2)CC1	none (no result: HSF1 activator, Vif imaging, HSF1 inh)
Cc1ccc(S(=O)(=O)N(C)C[C@@H]2Oc3c(NC(=O)c4ccc(-c5nccs5)cc4)cccc3C(=O)N([C@@H](C)CO)C[C@@H]2C)cc1	none (no result: HSF1 activator, Vif imaging, HSF1 inh)
O=C(NCCc1cccs1)C1CC(c2c(Cl)cccc2Cl)=NO1 (stereo unspecified)	esBAF inh 80
COc1ccccc1-c1nc(S(=O)(=O)c2ccccc2)c(N2CCCCC2)o1	HSF1 activator 52
O=C(Nc1ccc2cn[nH]c2c1)c1c(Cl)cccc1Cl	none (no result: esBAF inh)
Cc1ccc(N(C(=O)c2ccco2)C(C(=O)NC2CCCC2)c2cccnc2)cc1 (stereo unspecified)	none
C[C@@H](C(=O)Nc1ccc2c(c1)OCCO2)n1nnc2ccccc2c1=O	esBAF inh 57
Cc1ccc(S(=O)(=O)N(C)C[C@@H]2OCCCC[C@H](C)Oc3ccc(NS(=O)(=O)c4ccc(Cl)cc4)cc3C(=O)N([C@@H](C)CO)C[C@@H]2C)cc1	none (no result: HSF1 activator, Vif imaging, HSF1 inh)
CCc1ccc(N(C(=O)c2ccco2)C(C(=O)NC2CCCC2)c2ccco2)cc1 (stereo unspecified)	esBAF inh 50 (no result: Vif imaging)
O=C(NC1CCCCCC1)C1CCN(S(=O)(=O)c2ccccc2)CC1	HSF1 activator 55
CCC(=O)N1[C@H](CO)[C@H]2c3ccccc3N(C(=O)c3ccc4c(c3)OCO4)C[C@H]21	none (no result: HSF1 activator, Vif imaging, HSF1 inh)
CCc1ccc(NC(=O)c2n[nH]c(=O)c3ccccc23)cc1	esBAF inh 60
O=C(CCN1CCCCC1)NCC[C@H]1CC[C@@H](NC(=O)C2CCCC2)[C@H](CO)O1	none (no result: HSF1 activator, Vif imaging, HSF1 inh)
C[C@@H]1CCCCO[C@@H](CN(C)Cc2ccc(C(=O)O)cc2)[C@H](C)CN([C@@H](C)CO)C(=O)c2cc(NS(=O)(=O)c3ccc(Cl)cc3)ccc2O1	none (no result: HSF1 activator, Vif imaging, HSF1 inh)
Cc1ccc(C)c(N(C(=O)CNC(=O)c2ccco2)C(C(=O)NCC2CCCO2)c2ccccc2)c1 (stereo unspecified)	none
CC(=O)NC[C@H]1[C@@H](c2ccc(-c3cccnc3)cc2)[C@@H](CO)N1C(=O)C1CCC1	none (no result: HSF1 activator, Vif imaging, HSF1 inh)
